Results taken from PubChem BioAssay (NCATS).
Several values for one entry are separate records, joined by “and”; a condition that tells them apart may be missing. Equal entries are not always repeated. Records with an inconclusive call do not appear. Activity calls are given as the source filed them. Unless noted, calls come from the whole dose curve; as a rule, active = well fitted curve in the direction sought with a large enough effect; inconclusive = small, poorly fitted or top-dose-only effect, or another doubt; inactive = no such curve, though single readings can be large; an effect the other way counts as inactive or inconclusive.

What was measured:
[1] = target: Glutaminase kidney isoform, mitochondrial (Homo sapiens) (UniProt O94925); experiment: qHTS for Inhibitors of Glutaminase (GLS): LOPAC Validation (AID 624146);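 note: glutamate product detected by oxidase and peroxidase coupled Amplex red fluorescence gain; series mostly up to about 46 µM; % is set by controls: 0 for no effect and ±100 for the full control effect; nearly all actives have a fitted effect of over 60% in size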
Method in brief: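 Compounds were pin-transferred onto hKGA, after which L-glutamine (1 mM solution) and a detection mix of glutamate oxidase, HRP and Amplex Red were added. Initial and 30 min RT fluorescence reads were collected.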

[2] = qHTS of Trypanosoma Brucei Inhibitors: LOPAC Validation (AID 624147); note: 0% is about no effect
Method in brief: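 ADP (130 uM final) triggers the TbPYK reaction after compound addition; incubation is 45 min at room temperature. Kinase-Glo Plus is then added and luminescence imaged. Normalized data are fitted to concentration-effect curves.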

[3] = target: Glucagon-like peptide 1 receptor (Homo sapiens) (UniProt P43220); experiment: qHTS of GLP-1 Receptor Agonists: LOPAC Validation (AID 624148);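 note: 0% is about no effect; higher luminescence signal means agonism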
Method in brief: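 HEK293 cells stably co-expressing GLP-1R and a cAMP-responsive luciferase reporter, plated 12 hours before compound, then incubated 4-6 hr at 37 deg C. Luminescence read 12 min after detection reagent.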

[4] = HTS Assay for Allosteric Antagonists of the Human D2 Dopamine Receptor: Hit Validation in HTRF (AID 624455);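 note: stable D1 dopamine receptor cell line scored for blocking the D1 response; % is set by controls: 0 for no effect and ±100 for the full control effect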
Method in brief: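 First, antagonism was screened by calcium flux in a force-coupled, inducible Hek293 Trex D2 line challenged with EC80 dopamine. Hits then went into an HTRF assay in cells stably expressing D1, testing inhibition of the D1 response.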

[5] = qHTS of Nrf2 Activators: LOPAC Validation (AID 624149); note: 0% is about no effect
Method in brief: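 Luminescence read-out of ARE-luciferase activation: AREc32_Fluc cells treated with compounds for 24 hr at 37 deg C, then lysed with Steady-Glo for 30 min at room temperature before reading.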

[6] = qHTS assay for small molecule agonists of the antioxidant response element (ARE) signaling pathway (AID 651741; active = well fitted activation curve with a large enough effect in the signal ratio; the % refers to the signal ratio; note: potency is the fitted concentration of half-maximal effect; for activation: % of control where 0% means no effect)
Method in brief: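 CellSensor ARE-bla HepG2 cells (2,000/well) carrying ARE-driven beta-lactamase, exposed 16 h at 37 C. LiveBLAzer B/G FRET substrate added for 2 h at room temperature; fluorescence intensity read.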

[7] = qHTS assay for small molecule activators of the p53 signaling pathway (AID 651743; active = well fitted activation curve with a large enough effect in the signal ratio, not every such curve was filed as active; the % refers to the signal ratio; note: series mostly up to about 92 µM; % of control where 0% means no effect); conditions: HCT-116 p53RE-bla, beta-lactamase FRET ratio, 16 h; activation: active compounds read high
Method in brief: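 p53RE-bla HCT-116 cells carrying a beta-lactamase reporter under p53 response elements were exposed to compounds for 16 hours at 37 C. Reporter activity read as fluorescence after 2 hours at room temperature with LiveBLAzer B/G FRET substrate.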

[8] = qHTS assay for small molecule activators of the nuclear factor-kappa B (NF-kB) signaling pathway (AID 651749; active = well fitted activation curve with a large enough effect in the signal ratio; the % refers to the signal ratio; note: series mostly up to about 77 µM; % of control where 0% means no effect); conditions: NF-kB-bla ME-180 cells, beta-lactamase FRET ratio, 16 h; active compounds read high
Method in brief: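 NF-kB-bla ME-180 cells carrying a beta-lactamase reporter under an NF-kB response element, 2,000 cells/well, exposed to compound for 16 hr at 37C; FRET-based beta-lactamase fluorescence read-out of pathway activation.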

[9] = qHTS assay for small molecule disruptors of the mitochondrial membrane potential - 1 hr assay (AID 651754; calls by dose curve; note: % is set by controls: 0 for no effect and ±100 for the full control effect; nearly all actives have a fitted effect of over 35% in size)
Method in brief: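 HepG2, 2,000 cells/well, overnight attachment; cpd or DMSO 1 hr, 37C/5% CO2; Mito-MPS dye 30 min, 37C; fluorescence monomer (490/535) and aggregate (540/590).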

[10] = qHTS assay for small molecule disruptors of the mitochondrial membrane potential - 5 hr assay (AID 651755; calls by dose curve; note: % is set by controls: 0 for no effect and ±100 for the full control effect; nearly all actives have a fitted effect of over 40% in size)
Method in brief: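 HepG2 cells (2,000/well), attached overnight, exposed to compound 5 hr at 37C, then Mito-MPS dye 30 min. Fluorescence read for monomers (490/535 nm) and aggregates (540/590 nm).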

Sequence of Glutaminase kidney isoform, mitochondrial (Homo sapiens) (O94925 whole entry, looked up, canonical isoform): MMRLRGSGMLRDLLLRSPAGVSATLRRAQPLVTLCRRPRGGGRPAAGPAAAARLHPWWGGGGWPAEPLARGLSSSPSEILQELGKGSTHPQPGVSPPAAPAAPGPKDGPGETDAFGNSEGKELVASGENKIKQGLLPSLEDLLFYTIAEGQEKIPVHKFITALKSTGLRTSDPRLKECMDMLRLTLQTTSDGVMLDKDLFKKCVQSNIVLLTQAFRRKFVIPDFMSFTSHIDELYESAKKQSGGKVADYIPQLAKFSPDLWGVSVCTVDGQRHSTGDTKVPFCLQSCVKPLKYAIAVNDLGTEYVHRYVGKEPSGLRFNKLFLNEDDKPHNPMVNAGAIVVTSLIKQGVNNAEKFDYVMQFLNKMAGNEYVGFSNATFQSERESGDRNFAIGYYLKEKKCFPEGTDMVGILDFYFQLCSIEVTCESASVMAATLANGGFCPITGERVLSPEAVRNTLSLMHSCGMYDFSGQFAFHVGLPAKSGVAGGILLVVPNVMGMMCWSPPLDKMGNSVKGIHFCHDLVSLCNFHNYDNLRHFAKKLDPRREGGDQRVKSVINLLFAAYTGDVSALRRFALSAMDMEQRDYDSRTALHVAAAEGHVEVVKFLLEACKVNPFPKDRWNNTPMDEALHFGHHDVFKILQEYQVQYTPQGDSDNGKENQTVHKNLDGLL
Sequence of Glucagon-like peptide 1 receptor (Homo sapiens) (P43220 whole entry, looked up): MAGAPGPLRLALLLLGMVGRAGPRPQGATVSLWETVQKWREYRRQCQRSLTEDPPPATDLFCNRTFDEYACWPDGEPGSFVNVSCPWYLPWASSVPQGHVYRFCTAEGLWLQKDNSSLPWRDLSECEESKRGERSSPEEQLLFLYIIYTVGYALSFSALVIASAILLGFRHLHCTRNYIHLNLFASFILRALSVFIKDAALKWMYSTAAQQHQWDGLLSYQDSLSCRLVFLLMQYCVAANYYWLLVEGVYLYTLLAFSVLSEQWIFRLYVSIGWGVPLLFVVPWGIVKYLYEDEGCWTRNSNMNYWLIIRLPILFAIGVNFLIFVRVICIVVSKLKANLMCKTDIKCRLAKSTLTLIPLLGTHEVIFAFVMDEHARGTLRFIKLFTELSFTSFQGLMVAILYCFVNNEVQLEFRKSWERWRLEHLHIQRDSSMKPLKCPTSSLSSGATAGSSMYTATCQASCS

CN(C)c1nc2c(Br)c(Br)c(Br)c(Br)c2[nH]1
inactive: Potency [1] | Potency [2] | outcome [3] | Potency [4]

CCCCCCCCCCCCCCCC(=O)OC(CC(=O)O)C[N+](C)(C)C (configuration not stated)
inactive: Potency [1] | Potency [2] | outcome [3] | outcome [5] | Potency [4]

CSc1nc(N)c2ncn([C@@H]3O[C@H](COP(=O)(O)OP(=O)(O)OP(=O)(O)O)[C@@H](O)[C@H]3O)c2n1
inactive: Potency [1] | Potency [2] | outcome [3] | outcome [5] | Potency [4]

COc1cc(SC)ccc1C(=O)N1CCC(Cc2ccccc2)CC1
inactive: Potency [1] | Potency [2] | outcome [3] | outcome [5] | Potency [4]

CC(=O)N[C@H](C(=O)O)C(C)(C)SN=O
inactive: Potency [1] | Potency [2] | outcome [3] | Potency [4]

O=c1[nH]c2cc([N+](=O)[O-])c([N+](=O)[O-])cc2[nH]c1=O
inactive: Potency [1] | Potency [2] | outcome [3] | outcome [5] | Potency [4]

C[N+](C)(C)CCOP(=O)(O)OP(=O)([O-])OC[C@H]1O[C@@H](n2ccc(N)nc2=O)[C@H](O)[C@@H]1O
inactive: Potency [1] | Potency [2] | outcome [3] | outcome [5] | Potency [4]

NCCCS(=O)(=O)O
inactive: Potency [1] | Potency [2] | outcome [3] | outcome [5] | Potency [4]

CC(C)NCC(O)COc1cccc2ccccc12 (configuration not stated)
inactive: Potency [6] | activation [7] -4.3% and -0.33% | activation [8] -0.327% and 0.291% | Potency [9] | Potency [10]

Oc1ccccc1O
inactive: activation [7] 25.3%

c1cnc2c(c1)ccc1cccnc12
inactive: activation [8] 1.8% | Potency [9]

O=C(c1cc(O)c(O)c([N+](=O)[O-])c1)c1ccccc1F
inactive: Potency [2] | outcome [3] | Potency [4]

COc1cc(OC)c(/C=C2/C(=O)Nc3ccccc32)c(OC)c1
inactive: Potency [2] | outcome [3] | outcome [5] | Potency [4]

O=[N+]([O-])c1ccc2c(c1)S(=O)(=O)C=C2
inactive: Potency [2] | outcome [3]

Nc1nc(Cl)nc2c1ncn2[C@@H]1O[C@H](COP(=O)(O)OP(=O)(O)OP(=O)(O)O)[C@@H](O)[C@H]1O
inactive: Potency [2] | outcome [3] | outcome [5]

CN(C)c1nc(N)c(C(=O)N=C(N)N)nc1Cl
inactive: Potency [2] | outcome [3] | outcome [5] | Potency [4]

Nc1ncnc2c1c(I)cn2[C@@H]1C[C@H](N)[C@@H](O)[C@H]1O
inactive: Potency [2] | outcome [3] | outcome [5] | Potency [4]

COc1ccc2c(c1)CCC1C2CC[C@@]2(C)C1CC[C@@H]2NCCCCCCN1C(=O)CCC1=O (some centres not stated)
inactive: Potency [2] | outcome [3] | Potency [4]

CC(C)NC[C@H](O)COc1cccc2[nH]ccc12
inactive: Potency [2] | outcome [3] | Potency [4]

CN1CCc2ccccc2Cc2[nH]c3ccccc3c2CC1
inactive: Potency [2] | outcome [3] | outcome [5] | Potency [4]

Cc1ccc(C(=O)O[C@H](C(=O)O)[C@@H](OC(=O)c2ccc(C)cc2)C(=O)O)cc1 (tested in a mixture with another compound)
inactive: Potency [2] | outcome [3] | outcome [5] | Potency [4]

N#C/C(=C\c1c[nH]c2ccccc12)C(=O)c1ccc(O)c(O)c1
inactive: Potency [2] | outcome [3] | Potency [4]

N#C/C(=C\c1ccc(O)c(O)c1)C(=O)c1ccc(O)c(O)c1
inactive: Potency [2] | outcome [3]

CN(C)C(N)=NCCC[C@H](N)C(=O)O
inactive: Potency [2] | outcome [3] | outcome [5]

Cn1cc(C2=C(c3ccc(Cl)cc3Cl)C(=O)NC2=O)c2ccccc21
inactive: Potency [2] | outcome [3] | outcome [5]

S=C(S)OC1CC2CC1C1CCCC21 (configuration not stated)
inactive: Potency [2] | outcome [3] | outcome [5] | Potency [4]

O=C(/C=C/c1ccc(O)cc1)c1ccc(O)cc1O
inactive: Potency [2] | outcome [3] | Potency [4]

N#C/C(=C\c1ccc(-c2cc(Cl)ccc2Cl)o1)C(=O)Nc1cccc2ncccc12
inactive: Potency [2] | outcome [3] | outcome [5] | Potency [4]

O=C(Nc1ccccc1)c1cc([N+](=O)[O-])ccc1Cl
active: Potency [6] 1.22 µM
inactive: Potency [2] | outcome [3] | outcome [5] | Potency [4] | activation [7] 4.29%

N#C/C(=C\c1ccc(O)c(O)c1)C(=O)NCCCc1ccccc1
inactive: Potency [2] | outcome [3] | outcome [5] | Potency [4]

Fc1ccc(C(OCCCc2cnc[nH]2)c2ccc(F)cc2)cc1
inactive: Potency [2] | outcome [3] | Potency [4]

Cc1cc2c(cc1Cl)N(C(=O)Nc1ccc(Oc3cccnc3C)nc1)CC2
inactive: Potency [2] | outcome [3] | outcome [5]

CCCCCCCCCCCCCCCC(=O)NCC(COP(=O)([O-])OCC[N+](C)(C)C)OCC (configuration not stated)
inactive: Potency [2] | outcome [3] | outcome [5] | Potency [4]
